According to PubChem BioAssay:
Active and inactive are the calls of the source.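 How the source made its calls, unless noted: active means visual image review flags a hit and inhibition of aggregation exceeds 20%; inconclusive means visual hit but inhibition at or below 20%; inactive means no hit on visual image review.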

Columns and labels:
[1] = inhibitors of TNFa-induced NFkB p65 translocation, primary screen, imaging, HUVEC, MLSMR starter and 10KST1 sets (AID 438;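 active means inhibition above 20% together with a positive visual image hit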;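 further: compound added about 3h40 before a 20 min TNFalpha stimulation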;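 on inhibition: signal is the nuclear over cytoplasmic p65 intensity ratio per well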); conditions: HUVEC TNFa-induced p65 nuclear translocation; cell count: measured here: nuclei count (cytotoxicity indicator), at 2.08 µM; inhibition: at 2 µM, stronger effect = higher value, 0% TNFa-plus-vehicle, 100% no-TNFa wells
[2] = inhibitors of mutant huntingtin aggregation, primary screen, imaging, exon1htt(103Q)mCFP cells, high-content imaging (AID 483); conditions: exon1htt(103Q)mCFP cell line, aggregate imaging, at 2 µM; inhibition of aggregation: stronger effect = higher value; nuclei count: measured here: cell count, toxicity;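 further: compound exposure lasted 3 days before fixation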;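 on nuclei count: percent of the per-plate median nuclei count of sample wells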
[3] = inhibitors of E-selectin induction by TNFa, primary screen, imaging, HUVEC, immunofluorescence, MLSMR starter and 10KST1 sets (AID 487;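 active means visually confirmed hit in the image check and inhibition above 20%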;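 on inhibition: signal is fraction of cell area covered by stained E-selectin grains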;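 on nuclei count: 100% = median nuclei count of all wells on the same plate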); conditions: HUVEC TNFalpha-induced E-selectin immunofluorescence imaging, at 2 µM; inhibition: stronger effect = higher value; nuclei count: measured here: cell number, toxicity
[4] = target: Voltage-gated potassium channel subunit beta-2 (Rattus norvegicus) (UniProt P62483); test: KvBeta enzyme negative modulators, primary screen, biochemical, NADPH fluorescence (AID 622;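 active means fluorescence slope higher than the sample average by over 3 SD, cut at about -0.22 in these data, passing the limit was not always enough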;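 further: slope of raw intensity against log time taken from 70 to 1610 s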); conditions: recombinant KvBeta, 4-cyanobenzaldehyde reduction, at 10 µM, stronger effect = higher value
Chain of Voltage-gated potassium channel subunit beta-2 (Rattus norvegicus) (P62483 whole entry, looked up): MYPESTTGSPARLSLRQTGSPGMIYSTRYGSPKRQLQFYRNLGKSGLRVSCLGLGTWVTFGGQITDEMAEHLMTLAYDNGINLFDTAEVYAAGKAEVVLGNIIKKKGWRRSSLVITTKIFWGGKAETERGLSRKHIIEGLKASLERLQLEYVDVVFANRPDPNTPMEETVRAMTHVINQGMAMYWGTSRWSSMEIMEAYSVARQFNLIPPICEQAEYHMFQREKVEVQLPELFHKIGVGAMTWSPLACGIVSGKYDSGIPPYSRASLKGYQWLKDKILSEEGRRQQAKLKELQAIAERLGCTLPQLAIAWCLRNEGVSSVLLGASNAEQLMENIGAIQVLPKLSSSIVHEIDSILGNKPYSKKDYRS

[5] = target: Voltage-gated potassium channel subunit beta-2 (Rattus norvegicus) (UniProt P62483); test: KvBeta positive modulators, primary screen, biochemical, NADPH fluorescence (AID 623;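 active means NADPH fluorescence slope more negative than the mean of all samples by about 3 SD, 99.7% confidence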;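 further: fluorescence intensity change per second fitted from 20 to 320 s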); conditions: Recombinant KvBeta, NADPH fluorescence decrease slope, 10 min; at 10 µM; stronger effect = lower value
[6] = target: Alpha-2C adrenergic receptor (Homo sapiens) (UniProt P18825); test: modulators of alpha2C/GIRK thallium flux, primary screen, cell-based, HEK293 alpha2C/GIRK1/2 (AID 624;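 active means fluorescence slope after compound addition differing from the mean of all screened samples at 99.7% confidence, in either direction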;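 further: slope of fluorescence ratio to pre-addition baseline per second over 15 to 24 s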); conditions: thallium flux BTC fluorescence, at 10 µM, actives lie on both sides
Chain of Alpha-2C adrenergic receptor (Homo sapiens) (P18825 whole entry, looked up): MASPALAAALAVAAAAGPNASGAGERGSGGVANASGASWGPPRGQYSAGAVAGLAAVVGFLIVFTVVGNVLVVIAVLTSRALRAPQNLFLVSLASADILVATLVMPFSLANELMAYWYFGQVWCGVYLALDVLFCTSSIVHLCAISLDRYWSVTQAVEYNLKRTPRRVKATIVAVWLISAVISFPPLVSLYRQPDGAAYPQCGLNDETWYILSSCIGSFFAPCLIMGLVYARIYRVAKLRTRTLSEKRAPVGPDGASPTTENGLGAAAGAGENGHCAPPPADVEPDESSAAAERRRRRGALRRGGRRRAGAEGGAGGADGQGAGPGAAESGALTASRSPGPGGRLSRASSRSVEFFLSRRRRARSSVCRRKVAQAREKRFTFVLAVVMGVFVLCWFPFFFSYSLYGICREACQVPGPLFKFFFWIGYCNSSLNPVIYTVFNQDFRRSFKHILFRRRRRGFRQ

[7] = inhibitors of Sendai virus-induced IRF3 signaling, primary screen, TLR/RLR signaling modifier project, cell-based, Sendai virus stimulus, luciferase, 10K MLSCN set (AID 602276;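 active means inhibition at or above 50% at 10 µM; inactive means inhibition below 50%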;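 further: firefly luciferase from ISG56 promoter only with Renilla not read in this screen; 0% = Sendai virus plus DMSO and 100% = medium plus DMSO without virus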); conditions: HEK293 RL24 IRF3 luciferase reporter, at 10 µM, stronger effect = higher value
[8] = inhibitors of poly I:C-induced TLR3 signaling, primary screen, cell-based, poly I:C stimulus, luciferase, 10K MLSCN set (AID 602277;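 active means inhibition of the reporter signal at or above 50%; inactive means inhibition below 50%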); conditions: HEK293-TLR3 RL24 IRF3 luciferase reporter, at 10 µM, stronger effect = higher value

SMILES | cell count [1] | inhibition [1] | inhibition of aggregation [2] | nuclei count [2] [%] | inhibition [3] | nuclei count [3] [%] | fluorescence slope [4] | NADPH fluorescence slope [5] | slope [6] | inhibition [7] | inhibition [8]
COc1cc(OC)c(OC)cc1CN(C)CCc1ccccn1 | 756 | -17% (inactive) | -20.8% (inactive) | 115 | -114% (inactive) | 109 | -0.356 (inactive) | -7.4e-05 (inactive) | 0.00545 (inactive) | 13.6% (inactive) | 37.3% (inactive)
O=C(CCNS(=O)(=O)c1ccc(Br)s1)N1CCCCC1 | 380 | 0.3% (inactive) | -2% (inactive) | 99.9 | -86.3% (inactive) | 106 | -0.494 (inactive) | -3.4e-05 (inactive) | 0.00623 (inactive) | -0.525% (inactive) | 7.37% (inactive)
O=C(OC1CCOC1=O)c1ccc2ccccc2n1 (stereo unspecified) | 633 | 4.2% (inactive) | -0.9% (inactive) | 100 | 38.1% (inactive) | 76 | -0.324 (inactive) | 2.9e-05 (inactive) | 0.00579 (inactive) | 20.6% (inactive) | 29.1% (inactive)
COc1ccc(OC)c2[nH]c(=O)c(CCNC(=O)CC(C)C)cc12 | 325 | -12.8% (inactive) | 2% (inactive) | 91.9 | 62.7% (active) | 89.8 | -0.508 (inactive) | -4.7e-05 (inactive) | 0.00505 (inactive) | -1.86% (inactive) | 2.61% (inactive)
Cc1nc2nc(-c3cccnc3)nn2c(C)c1Cl | 689 | -13.8% (inactive) | -5.4% (inactive) | 81.3 | -32.8% (inactive) | 107 | -0.333 (inactive) | -3.7e-05 (inactive) | 0.00559 (inactive) | -17.9% (inactive) | -15.3% (inactive)
CC1(C)CC(=O)C(C=NCc2ccc3c(c2)OCO3)=C(O)C1 | 665 | -29.5% (inactive) | 2.3% (inactive) | 104 | -10.4% (inactive) | 93.7 | -0.459 (inactive) | 3.1e-05 (inactive) | 0.00553 (inactive) | 13.9% (inactive) | 19.8% (inactive)
O=C(NCc1cccnc1)c1ccc(Cl)c(Cl)c1 | 751 | -5% (inactive) | 25.4% (inactive) | 102 | 16.9% (inactive) | 102 | -0.639 (inactive) | -5.9e-06 (inactive) | 0.00439 (inactive) | 17% (inactive) | 7.17% (inactive)
Cc1cc(C)n2nc(SCC(=O)N(C)c3ccccc3)nc2n1 | 370 | -5.3% (inactive) | -25.2% (inactive) | 115 | -24.2% (inactive) | 103 | -0.462 (inactive) | -4.2e-05 (inactive) | 0.0068 (inactive) | 5.25% (inactive) | 24.1% (inactive)
O=C(Cn1nnc(-c2ccc(S(=O)(=O)N3CCCC3)cc2)n1)NCC1CCCO1 (stereo unspecified) | 374 | -6.9% (inactive) | 7.6% (inactive) | 95 | -7.7% (inactive) | 112 | -0.481 (inactive) | 3.3e-05 (inactive) | 0.00625 (inactive) | -11.8% (inactive) | 15.1% (inactive)
COC(=O)c1ccccc1S(=O)(=O)N(CCCO)Cc1cc2c(C)ccc(C)c2[nH]c1=O | 688 | -5.1% (inactive) | -9% (inactive) | 108 | -55.4% (inactive) | 120 | -0.501 (inactive) | 6.1e-06 (inactive) | 0.00564 (inactive) | 2.69% (inactive) | 27.6% (inactive)
CCCOC(=O)/C(C(N)=NCc1ccccc1)=C(\O)OCCC | 488 | 4.4% (inactive) | -27.7% (inactive) | 110 | -8.5% (inactive) | 127 | -0.406 (inactive) | 0.00015 (inactive) | 0.00562 (inactive) | -11.7% (inactive) | -11.9% (inactive)
O=C(O)c1cccc(COCC(F)(F)C(F)F)c1 | 714 | -9% (inactive) | 17.2% (inactive) | 101 | -16.8% (inactive) | 102 | -0.497 (inactive) | -4.4e-05 (inactive) | 0.00506 (inactive) | 5.99% (inactive) | 5.49% (inactive)
CCc1cc2c(=O)c(-c3nc4ccccc4[nH]3)coc2c(CN2CCC(C)CC2)c1O | 708 | -7.9% (inactive) | 11.5% (inactive) | 102 | 15.3% (inactive) | 107 | -0.552 (inactive) | -3.1e-05 (inactive) | 0.00554 (inactive) | 7.38% (inactive) | 5.36% (inactive)
CCC(C)(C)NC(=O)CN(C(=O)c1snc(C(N)=O)c1N)c1ccc2c(c1)OCO2 | 688 | -7.3% (inactive) | 0.7% (inactive) | 103 | -39.8% (inactive) | 120 | -0.517 (inactive) | 3.3e-05 (inactive) | 0.00589 (inactive) | 13.1% (inactive) | 14.6% (inactive)
O=C(CN(Cc1ccco1)C(=O)c1cc(=O)[nH]c2ccccc12)Nc1ccccc1Br | 498 | -22.4% (inactive) | 11.6% (inactive) | 103 | 10.6% (inactive) | 105 | -0.58 (inactive) | -4.1e-05 (inactive) | 0.00457 (inactive) | 16% (inactive) | 16.8% (inactive)
Cc1cc(C)n2nc(SCc3nc4ccccc4[nH]3)nc2n1 | 789 | -6.3% (inactive) | -29.8% (inactive) | 103 | -21.3% (inactive) | 117 | -0.568 (inactive) | 8.8e-06 (inactive) | 0.00609 (inactive) | -26.2% (inactive) | -34.6% (inactive)
COc1ccc(S(=O)(=O)NCc2ccc(C(=O)O)cc2)cc1 | 375 | 2.2% (inactive) | -11.9% (inactive) | 55.2 | -91.6% (inactive) | 93.9 | -0.624 (inactive) | -2.6e-05 (inactive) | 0.0062 (inactive) | 9.81% (inactive) | 17.1% (inactive)
COc1ccccc1S(=O)(=O)Cc1ccc(C(=O)N2CCN(c3ccccn3)CC2)o1 | 624 | -4% (inactive) | 0.9% (inactive) | 106 | -53.1% (inactive) | 104 | -0.517 (inactive) | -3.4e-05 (inactive) | 0.00659 (inactive) | 20.6% (inactive) | 15.8% (inactive)
Cc1ccccc1NS(=O)(=O)c1cc(C(=O)N2CCCC2)ccc1C | 481 | -7.1% (inactive) | 16.1% (inactive) | 86.1 | 9.5% (inactive) | 94.2 | -0.601 (inactive) | -3.9e-05 (inactive) | 0.00473 (inactive) | -10.7% (inactive) | 6.74% (inactive)
CCOC(=O)Cn1c(N2CCOCC2)nc2c1c(=O)[nH]c(=O)n2C | 673 | -8.7% (inactive) | -18.2% (inactive) | 118 | -0.1% (inactive) | 107 | -0.415 (inactive) | -6.2e-05 (inactive) | 0.00268 (inactive) | 9.13% (inactive) | 21.5% (inactive)
CC1=C(C(=O)Nc2ccccc2C)C(c2ccc(C)o2)N2C(=O)CSC2=N1 (stereo unspecified) | 642 | -16.7% (inactive) | 0% (inactive) | 106 | -5.9% (inactive) | 95.6 | -0.44 (inactive) | -1.8e-05 (inactive) | 0.00436 (inactive) | 16.5% (inactive) | 21.5% (inactive)
CCn1c(SCc2cc(=O)[nH]c3ccccc23)nc2c1c(=O)n(C)c(=O)n2C | 350 | 1% (inactive) | -9.3% (inactive) | 93.3 | -38.3% (inactive) | 99.2 | -0.336 (inactive) | -3.5e-05 (inactive) | 0.00504 (inactive) | 4.21% (inactive) | 14.7% (inactive)
CCC(OC(=O)c1cccs1)C(=O)NCc1ccco1 (stereo unspecified) | 404 | 5.2% (inactive) | 10.4% (inactive) | 90.1 | -72.5% (inactive) | 118 | -0.44 (inactive) | -0.000112 (inactive) | 0.00455 (inactive) | 16.1% (inactive) | 25% (inactive)
CC(C)Sc1nc2c(c(=O)n1-c1ccc(F)cc1)SCC2 | 384 | -5.2% (inactive) | -10.1% (inactive) | 106 | -22% (inactive) | 108 | -0.519 (inactive) | -8.5e-05 (inactive) | 0.00437 (inactive) | -15.9% (inactive) | -9.58% (inactive)
COCCn1nnnc1C(c1ccc(OC)cc1)N1CCN(c2ccccc2F)CC1 (stereo unspecified) | 476 | -1.9% (inactive) | -4.8% (inactive) | 131 | -30.1% (inactive) | 104 | -0.585 (inactive) | -9.6e-06 (inactive) | 0.00546 (inactive) | 14.5% (inactive) | 22.9% (inactive)
Cc1cc(NS(=O)(=O)c2ccc(NC(=O)COc3ccc(Cl)cc3)cc2)no1 | 361 | 0.4% (inactive) | -9.7% (inactive) | 118 | -54.3% (inactive) | 122 | -0.292 (inactive) | -6.7e-05 (inactive) | 0.00576 (inactive) | 13% (inactive) | 19.8% (inactive)
